Laboratory results reported in PubChem BioAssay (Tox21).
Calls of active or inactive are those of the source. Calls follow the shape of the dose curve; as a rule, active = well fitted curve in the direction sought with a large enough effect in the repeat runs; inconclusive = weak or mixed curves; inactive = flat fitted curve, though single readings scatter. Non-standard residues stand in square brackets, D forms with d. Residues, ends and D or L forms follow the SMILES beside them. *: point of attachment. Sta = CC(C)C[C@H](N)[C@@H](O)CC(=O)O; Isovaleryl = CC(C)CC(=O)*

Assay: qHTS assay to test for compound auto fluorescence at 535 nm (green) in HepG2 cells (AID 720675)
Settings: green autofluorescence 485/535 nm, 1 h; series mostly up to 91.3 µM
% is scaled to controls: 0 for no effect and ±100 for the full control effect.

| SMILES | fluorescence, % of fluorescein control | outcome |
| --- | --- | --- |
| COc1cnc(NS(=O)(=O)c2ccc(N)cc2)nc1 | -0.0734% [at 18.6 µM] (inactive) |  |
| CCCCCCCCOCCC#N |  | inactive |
| NC[C@H]1O[C@H](O[C@H]2[C@H](O)[C@@H](O[C@H]3O[C@H](CO)[C@@H](O)[C@H](N)[C@H]3O)[C@H](N)C[C@@H]2N)[C@H](N)[C@@H](O)[C@@H]1O |  | inactive |
| C=CCOC(=O)CCCCCCCC |  | inactive |
| CC(C)(Sc1cc(C(C)(C)C)c(O)c(C(C)(C)C)c1)Sc1cc(C(C)(C)C)c(O)c(C(C)(C)C)c1 | -0.143% [at 18.6 µM] (inactive) |  |
| CC(=O)c1c(C)cc(C(C)(C)C)cc1C |  | inactive |
| Nc1cc(S(=O)(=O)O)ccc1O |  | inactive |
| O=C(O)Cc1ccccc1Oc1ccc(Cl)cc1Cl |  | inactive |
| CCCCCCCCC1CO1 (configuration not stated) |  | inactive |
| N=C(N)N |  | inactive |
| COC(=O)c1ccc(C(=O)O)cc1 |  | inactive |
| CC(C)CC(=O)N[C@H](C(=O)N[C@H](C(=O)N[C@@H](CC(C)C)[C@@H](O)CC(=O)N[C@@H](C)C(=O)N[C@@H](CC(C)C)[C@@H](O)CC(=O)O)C(C)C)C(C)C (Isovaleryl-VV[Sta]A[Sta]-OH) |  | inactive |
| Cc1ccc(O)c([N+](=O)[O-])c1 |  | inactive |
| Cc1ccc(NC(N)=O)cc1 |  | inactive |
| CCOCCOCCOC(C)=O |  | inactive |
| CCCCCCCCCCCCCC(=O)OCC |  | inactive |
| C[C@@H]1CC[C@@]2(OC1)O[C@H]1C[C@H]3[C@@H]4CC[C@H]5C[C@@H](O)CC[C@]5(C)[C@H]4CC(=O)[C@]3(C)[C@H]1[C@@H]2C | -0.248% [at 18.6 µM] (inactive) |  |
